# The campaign covered roughly 220,000 compounds. About 530 (0.24%) were called active. Only a selection was taken, and actives are over-represented in it overall. Entries with a potency or affinity are not part of this list. A number with no mark means an inactive call. Rule as the data show it: active = inhibition above about 13%; inconclusive = no clear call, values can overlap the other calls; inactive = below that.
# Target: Bifunctional protein GlmU (Mycobacterium tuberculosis (strain ATCC 25618 / H37Rv)) (UniProt P9WMN3)
# Test: inhibition of mycobacterial GlmU enzyme – biochemical, glucosamine-1-phosphate acetyltransferase (AID 1376);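 also: 0% = complete reaction with vehicle and 100% = reaction without substrate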
# Settings: M. tuberculosis GlmU acetyltransferase enzyme assay; active compounds read high;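 tested at 30 µM in the primary screen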
# Chain of Bifunctional protein GlmU (Mycobacterium tuberculosis (strain ATCC 25618 / H37Rv)) (P9WMN3 whole entry, looked up): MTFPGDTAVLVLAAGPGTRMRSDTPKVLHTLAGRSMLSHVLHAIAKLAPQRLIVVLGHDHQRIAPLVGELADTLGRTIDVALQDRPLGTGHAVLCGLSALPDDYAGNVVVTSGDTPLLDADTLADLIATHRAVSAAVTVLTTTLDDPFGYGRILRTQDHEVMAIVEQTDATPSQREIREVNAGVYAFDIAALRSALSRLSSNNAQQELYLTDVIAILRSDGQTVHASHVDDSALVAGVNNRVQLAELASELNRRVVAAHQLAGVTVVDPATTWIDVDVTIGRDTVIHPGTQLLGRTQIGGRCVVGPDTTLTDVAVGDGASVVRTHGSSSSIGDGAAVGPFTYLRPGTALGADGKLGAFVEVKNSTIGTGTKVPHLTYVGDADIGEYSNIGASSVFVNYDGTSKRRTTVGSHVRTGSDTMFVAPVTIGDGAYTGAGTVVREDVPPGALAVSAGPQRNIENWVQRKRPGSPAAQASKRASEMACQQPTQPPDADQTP
row,Structure (SMILES),inhibition
1,CCCCn1c(SCC(=O)N2CCCCC2C)nc2cc(S(N)(=O)=O)ccc21 (configuration not stated),-1.4%
2,COc1ccc(Br)cc1S(=O)(=O)N1CCOCC1,-4.63%
3,O=c1[nH]nc(SCc2nnc(-c3cccc(Cl)c3)o2)n1C1CCCCC1,1.07%
4,CCOc1cc(S(=O)(=O)NCCc2ccccc2C)c(OCC)cc1-n1cnnn1,1.72%
5,CC(=O)c1cccc(NC(=O)N2CCC(c3nnc(SCC(N)=O)n3C)CC2)c1,12.8% (active)
6,Cc1ccc(N/C=C(/C#N)c2ccsc2)cc1,1.11%
7,COC(=O)Nc1ccc(S(=O)(=O)NCCCCCC(=O)O)cc1,-5.41%
8,O=C(O)C(c1ccccc1)C1(O)CCCC1 (configuration not stated),13.3% (active)
9,C/C=C(\C)C(=O)Nc1cccc(C2=NOC3(C2)C[C@H](C(N)=O)N(C(=O)C(c2ccccc2)c2ccccc2)C3)c1 (some centres not stated),4.35%
10,COC(=O)c1ccc(S(=O)(=O)NCc2ccccn2)n1C,-0.35%
11,COc1ccc(O)c(/C=N/Nc2nc3ccccc3[nH]2)c1,1.12%
12,O=C(O)c1ccc2c(c1)N(Cc1ccccc1)C(=O)c1ccccc1S2,-0.29%
13,CNC(=O)c1ncoc1-c1ccc(Cl)cc1,-1.29%
14,CCc1nnc(NC(=O)CSc2nc3c(c(=O)n2C)SC(C)C3)s1 (configuration not stated),3.46%
15,CC(=O)N1CC=CC1(C)C(=O)NCc1cc(F)cc(C(F)(F)F)c1 (configuration not stated),-2.53%
16,O=C1N=c2ccc(Br)cc2=C1c1sc(=S)n(NS(=O)(=O)c2ccccc2)c1O,13.8% (active)
17,Cc1ccc(-n2c(COc3cccc(C)c3)n[nH]c2=S)cc1,1.39%
18,COc1ccc(NCC(=O)Nc2ccccc2C#N)cc1Cl,16.5% (active)
19,Cc1c(N=C2C=C(Br)C(=O)C(Br)=C2)c(=O)n(-c2ccccc2)n1C,14.5% (active)
20,COc1cc(/C=C2\SC(c3ccc(C)cc3)=NC2=O)cc(OC)c1O,5.86%
21,O=C(c1cc(-c2ccc(Cl)cc2)on1)N1CCOCC1,3.17%
22,O=C1/C(=C/c2ccco2)SC(=S)N1C1CCS(=O)(=O)C1 (configuration not stated),5.66%
23,CCCCOC(=O)CSc1nc2ccccc2o1,6.41%
24,CC(=O)n1cc(/C=N/NC(N)=S)c2ccccc21,-6.26%
25,COc1ccc(NC(=O)CN2CCN(CC(=O)Nc3ccccc3F)CC2)cc1OC,-7.08%

row,Structure (SMILES),inhibition
1,Cc1cccc(-c2c3c(=O)n(C)c(=O)n(C)c3c3cccnn23)c1,-0.55%
2,Cc1cc2nccc(-c3ccco3)n2n1,13.6% (active)
3,Cc1cc(N2CCC(C(=O)NC3CC3)CC2)nc(-c2ccccc2)n1,1.37%
4,O=C(Cc1c[nH]c2ccccc12)Nc1nccs1,3.72%
5,Cc1cc(N2CCOCC2)ccc1/C=C1/SC(=O)NC1=O,-0.05%
6,Cc1ccc(C=C2C(=O)c3ccccc3C2=O)o1,2.45%
7,COc1cccc(C2=NOC(C(=O)Nc3cc(OC)c(OC)c(OC)c3)C2)c1 (configuration not stated),-0.12%
8,O=C1S/C(=C\c2ccc(Cl)cc2)C(=O)N1CCn1cnnn1,-3.11%
9,COc1ccc(C2C=C(c3ccc(Br)s3)Nc3ncnn32)cc1OC (configuration not stated),14.2% (active)
10,CC1(C)C(=O)OC(c2ccccc2)C2(CCCC2)C1=O (configuration not stated),-6.73%
11,O=C(/C=C/c1ccco1)Oc1cccc2cccnc12,14.7% (active)
12,CCOC(=O)c1c(NC(=O)CN2CCCCC2)sc(CN(C)C)c1-c1ccccc1,-2.86%
13,Cc1ccc(Sc2cc(NCCCO)c([N+](=O)[O-])c3nonc23)cc1,-0.69%
14,COc1cc(NC(=O)c2cc3nc(-c4ccccc4)cc(-c4ccccc4)n3n2)cc(OC)c1OC,-2.98%
15,COc1ccccc1CNC(=O)CS(=O)Cc1nc(-c2ccccc2C)oc1C (configuration not stated),-3.21%
16,CCCN1C(=O)c2cc(C(=O)Nc3ccccc3C)ccc2C1Nc1ccccc1C (configuration not stated),12.9% (active)
17,CNc1nc(C)nc(-n2nc(C)cc2C)n1,13.6% (active)
18,CC(C(=O)Nc1ccc(S(=O)(=O)N2CCCCC2)cc1)N1CCN(c2ccccn2)CC1 (configuration not stated),0.72%
19,COc1ccc(OCCC(=O)OCC(=O)NCCC2=CCCCC2)cc1,-0.76%
20,O=c1[nH][nH]c2c(N=Cc3ccccc3O)ccc(F)c12,28.6% (active)
21,CCOC(=O)Cc1csc(NC(=O)c2ccco2)n1,4.22%
22,CC(=O)Nc1ccc2ccccc2c1,1.2%
23,COCCCNC(=O)/C(C#N)=C/c1ccc(F)cc1,-2.31%
24,Nc1nc(N)c(N=Nc2ccc(C(=O)O)cc2)c(N)n1,13.1% (active)
25,O=C(OCC(=O)c1ccc[nH]1)c1ccc(S(=O)(=O)N2CCCCCC2)cc1,-6.95%

row,Structure (SMILES),inhibition
1,CC(C)CCn1c(=O)c2ccccc2n2c(CN3CCCC3)nnc12,-3.44%
2,Cc1cc(/C=N/NC(=O)c2cccc(F)c2)c(C)n1-c1ccccc1,0.73%
3,CC(=O)N1CCC(=NNC(=O)CSc2cc(C)c(Br)cc2C)CC1,-1.13%
4,CC1Cc2ccccc2N1C(=O)C1CCCN(S(=O)(=O)c2cccc3cccnc23)C1 (configuration not stated),-0.65%
5,C/C(=N\N=C1\NC(=O)C(Cc2ccccc2)S1)c1ccccc1 (configuration not stated),2.56%
6,O=C1CN(c2ccc(Cl)cc2)C(=O)CN1NC(=S)Nc1ccc(Cl)cc1,-0.02%
7,COc1ccc(C2C(C(C)=O)=C(O)C(=O)N2c2cccnc2)cc1OC (configuration not stated),1.89%
8,Oc1c(C(c2ccccc2Cl)N2CCCC2)ccc2cccnc12 (configuration not stated),-1.53%
9,O=C1C2C3C=CC(C3)C2C(=O)N1CCCCCCN1C(=O)C2C3C=CC(C3)C2C1=O (configuration not stated),-4.36%
10,CCS(=O)(=O)N1Cc2ccccc2CC1C(=O)Nc1nc(C)cs1 (configuration not stated),-3.38%
11,Cc1ccccc1CSc1nnc(-c2cnccn2)n1C,4.71%
12,O=C(NC(Oc1ccccc1)C(Cl)(Cl)Cl)c1ccccc1 (configuration not stated),2.49%
13,Cn1c(=NC(=O)CN2C(=O)C3CC=CCC3C2=O)sc2ccccc21 (configuration not stated),-0.18%
14,Cn1c(=O)c2c(ncn2CC(O)CNc2cccc(Cl)c2)n(C)c1=O (configuration not stated),-0.25%
15,Cc1ccc([N+](=O)[O-])cc1N(CC(=O)NCC1CCCO1)S(C)(=O)=O (configuration not stated),1.08%
16,O=C(NCCCN1CCOCC1)c1sc2cc(F)ccc2c1Cl,-2.73%
17,Cc1cc2nc(-c3ccc(SCc4ccc(C#N)cc4)nc3)[nH]c2cc1C,0.22%
18,CSc1nc2nc3c(cn2n1)C(=O)CC(c1ccccc1)C3 (configuration not stated),2.71%
19,CCCCOc1nc2ccccc2nc1C(C#N)S(=O)(=O)c1ccccc1 (configuration not stated),3.84%
20,Cc1ccc(-n2c(C)cc(C(=O)CSc3n[nH]c(N)n3)c2C)cc1,-7.08%
21,CN(C)c1ccc(-c2nc3ccccc3n2C)cc1,3.52%
22,Cc1ccc(OCc2ccc(C(=O)Nc3nc4ccccc4n3C)o2)c([N+](=O)[O-])c1,2.65%
23,C/C(=N\NC(=O)c1cccc(Cl)c1)c1cccc(NC(=O)c2ccco2)c1,4.79%
24,O=C(O)C(Cc1cc(Cl)ccc1Cl)Sc1nc2ccccc2[nH]1 (configuration not stated),-6.33%
25,COC(=O)c1n[nH]nc1-c1ccccc1,2.77%

row,Structure (SMILES),inhibition
1,COc1ccc(C(C(=O)NC(C)(C)C)N(Cc2ccc(C)cc2)C(=O)CCC(=O)Nc2cc(C)on2)cc1 (configuration not stated),5.39%
2,N/C(=N\N=C\c1ccc(O)cc1O)N[N+](=O)[O-],1.33%
3,COc1ccc(Cl)cc1NC(=O)NC(C)c1ccncc1 (configuration not stated),13% (active)
4,CCOC(=O)/C(C#N)=C/Nc1cc(C(=O)OCC)cc2c(OC)c(OC)ccc12,26.4% (active)
5,COc1ccc(C(=O)N/C(=C\c2cccc3ccccc23)C(=O)N2CCN(C)CC2)cc1OC,0.44%
6,Nc1c(C(=O)Nc2nc3ccccc3s2)sc2nc(-c3cccs3)ccc12,-1.14%
7,Cc1ccccc1CN1C(=O)CSc2ccc(C(=O)N3CCOCC3)cc21,0.57%
8,Cc1ccc(-n2c(Cc3ccccc3)nnc2SCC(=O)NNC(=O)Cc2ccccc2)cc1,2.04%
9,COc1ccc(C(=O)Nc2cccc(OC)c2)cc1,6.57%
10,O=C(Nc1c(F)c(F)c(F)c(F)c1F)C1CCCCC1,-1.91%
11,O=C(/C=C/c1ccc2ccccc2n1)N1CCN(S(=O)(=O)c2ccccc2F)CC1,-1.23%
12,O=C(CSc1nc2ccccc2o1)N1CCN(S(=O)(=O)c2ccc3ccccc3c2)CC1,-1.93%
13,Cc1ccc(NC(=O)/C(C#N)=C/c2ccc(Sc3nc(C)cc(C)n3)o2)cc1,19.7% (active)
14,CCOC(=O)N1CCN(C(=O)CN(c2ccc(OCc3ccccc3)cc2)S(C)(=O)=O)CC1,4.38%
15,COc1ccccc1OCC(O)Cn1c(Br)nc2c1c(=O)[nH]c(=O)n2C (configuration not stated),13.5% (active)
16,O=C1NC(=O)N(c2cccc(Cl)c2)C(=O)/C1=C\c1ccc(Sc2nc3ccccc3[nH]2)o1,22.4%
17,Cc1cc(C)c(OCCN2C(=O)NC(C)(C)C2=O)c(Cl)c1,14.1% (active)
18,CC(=O)c1ccc2c(c1)C1C=CCC1C(c1ccc(S(=O)(=O)N3CCOCC3)cc1)N2 (configuration not stated),0.66%
19,Cn1c(=O)n(C)c2cc(NC(=O)c3ccccc3[N+](=O)[O-])c(Br)cc21,-4.22%
20,Cc1cccc(N2C(=O)NC(=O)/C(=C/c3ccc(-c4ccc(C(=O)O)c(Cl)c4)o3)C2=O)c1,-1.08%
21,COc1cccc(/C=N/n2c(-c3ccco3)nc3ccccc3c2=O)c1OC,-2.22%
22,CCCNC(=O)c1cc(-c2ccc(OC)cc2)n(CCCOC)c1C,4.42%

# Source: PubChem BioAssay AID1376 (SRMLSC, 2008)
